High-throughput results: PubChem, National Center for Advancing Translational Sciences (NCATS)
HT1080NT lethal: kills 2HG-producing HT-1080-NT fibrosarcoma cells. HT-1080-NT fibrosarcoma viability, CellTiter-Glo ATP luminescence, 48 h. Potency, µM (highest dose often 46.1 µM), actives largely listed as cytotoxic. actives 1.6% (n = 360,000). AID 686970;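 further: NT is the 2HG producing partner of a matched IDH1 knockdown line; nearly all actives have a fitted effect of over 55% in size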
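HT-1080-NT fibrosarcoma cells (2HG-overproducing), 750 cells/well in RPMI with 5% FBS, dosed after 2 h and incubated 48 h at 37C. CellTiter-Glo luminescence normalized to DMSO and no-cell wells; concentration-response curves fitted and classed.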
IL1B secr inh: inflammasome signaling inhibition, IL-1 beta readout; actives 4.7% (n = 360,000); THP-1 LPS/ATP IL-1B secretion, AlphaLISA, 16 h; hits give low values; activity change, % at 57.5 µM; in the data active means activity change below about -50%; inconclusive means mostly about -30% to -49%
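THP-1 cells pretreated 1 hr with compounds (up to 57.5 uM final), then stimulated with LPS (250 ng/mL final) plus ATP (1.25 mM final); secreted IL-1B measured by AlphaLISA after 16 hr, decreased signal indicating inhibition.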
TDP1 cell noCPT: qHTS for Inhibitors of human tyrosyl-DNA phosphodiesterase 1 (TDP1): qHTS in cells in absence of CPT | DT40 Tdp1-/- hTDP1 cells, no CPT, ATP luminescence, 48 h | Potency, µM (top dose mostly 46.2 µM), usual class: inhibitors | actives 15% (n = 420,000); further: nearly all actives have a fitted effect of over 55% in size
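Camptothecin absent (DMSO only). Human TDP1-complemented DT40 knockout cells, 400 cells/well, 37 °C for minimum 48 hr; ATP measured via CellTiter-Glo, 30 min dark incubation, luminescence.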
ELG1 repair inh: blocks ELG1-dependent DNA repair in HEK293T cells | HEK293T ELG1-luciferase reporter, luminescence, 16 h; DNA damage induced by 5-fluorouridine | Potency, µM (titrated, usually from 46.1 µM), actives largely listed as inhibitors | actives 2.3% (n = 330,000); further: nearly all actives have a fitted effect of over 55% in size
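Step one: seed 2,000 cells per well. Step two: pin-transfer compound or DMSO alongside 5-fluorouridine. Step three: incubate 16 hr, 37 °C, 5% CO2. Step four: add ONE-Glo, wait 30 min, read luminescence.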
DT40 TDP1 CPT: DT40-hTDP1 cell growth loss with CPT; actives 12% (n = 420,000); Potency, µM (top dose mostly 46.2 µM), usual class: inhibitors; chicken DT40 Tdp1-/-;hTDP1 cells + 20 nM CPT, ATP luminescence, 48 h; further: nearly all actives have a fitted effect of over 55% in size
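Cell growth measured by CellTiter-Glo luminescence after a minimum 48 h, 37 C compound exposure with 20 nM CPT in Tdp1-knockout DT40 cells stably expressing hTDP1, seeded 400/well; qHTS titration format.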
HT1080 IDH1KD tx: HT-1080 IDH1 knockdown cell toxicity (counter line); actives 2% (n = 360,000); Potency, µM (series often up to 46.1 µM), actives largely listed as cytotoxic; HT-1080 IDH1 knockdown viability, ATP luminescence, 48 h
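Cytotoxicity counter-line: IDH1KD HT-1080, 48 h, CellTiter-Glo. Curves classed by r2, magnitude and activity.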
A number is an active result; i = inactive; ? = inconclusive; nt = no result given. Shown are actives, neighbours in structure and some others; about 19% of the full set was active somewhere. Unless noted, the call rests on the fitted dose curve; in most records, active means well fitted curve in the direction sought with a large enough effect; inconclusive means small, poorly fitted or top-dose-only effect, or another doubt; inactive means no such curve, though single readings can be large; an effect the other way counts as inactive or inconclusive.

SMILES	HT1080NT lethal	IL1B secr inh	TDP1 cell noCPT	ELG1 repair inh	DT40 TDP1 CPT	HT1080 IDH1KD tx
Cc1ccc(NC(=O)COC(=O)c2ccc(-n3nc(C)cc3C)cc2)c(F)c1	i	i	i	i	i	i
COc1ccc(Cl)cc1C(=O)Nn1c(-c2cccs2)nc2ccccc2c1=O	i	?	?	6.5µM	10µM	i
CCOC(=O)C1=C(CS(=O)(=O)c2ccccc2)NC(=O)NC1c1cc(OC)c(O)c(OC)c1 (stereo unspecified)	i	i	i	i	i	i
COc1cc(OC)c(NC(=O)C(C)n2nc(-c3ccc(C)c(C)c3)ccc2=O)cc1Cl (stereo unspecified)	nt	nt	13µM	nt	15µM	nt
Cc1cc(N=Cc2c(O)ccc3ccccc23)no1	?	i	i	i	?	?
O=C(C[N+]12CCCc3cccc(c31)CCC2)c1ccc2ccc3cccc4ccc1c2c34	nt	nt	5µM	nt	6.3µM	nt
O=C(NCCCSc1ccccc1)c1cnc(Cl)c(Cl)c1	i	-93.7	i	i	i	i
O=c1[nH]c(=O)n([C@H]2CCCO2)cc1F	nt	nt	i	nt	i	nt
COc1cc(NC(=O)c2ccccc2)c(OC)cc1NC(=O)Cc1ccc(Br)cc1	i	i	?	i	?	i
CCOc1ccc(NC(=O)c2oc3ccccc3c2NC(=O)c2cc3ccccc3o2)cc1	nt	nt	?	nt	i	nt
CCOc1ccc(N(CC(=O)N2CCN(c3ccccc3OC)CC2)S(=O)(=O)c2ccc(C)cc2)cc1	i	i	20.6µM	?	?	i
COc1ccc(/C=C/C(=O)C2C(=O)C=C(C)OC2=O)cc1O (stereo unspecified)	i	i	?	?	?	i
CCOC(=O)CSC1=NC(=O)/C(=C/c2ccc(OC)cc2)S1	?	-86	1.3µM	?	1.5µM	?
COc1cccc(/C=N/n2cnc3cc(C)c(C)cc32)c1OC	i	nt	?	?	i	?
CC(C)S(=O)(=O)c1csc(C(=O)Nc2ccc(F)cc2)c1N	?	i	?	?	21µM	?
Cn1c(SCC(=O)N2c3ccccc3CCc3ccccc32)nnc1-c1cc2ccccc2cc1O	i	?	15µM	i	16µM	i
CC(=O)Nc1cc(C(=O)NCCN2CCN(Cc3ccccc3)CC2)ccc1Sc1ccc(C)cc1	i	i	i	?	i	i
COc1ccccc1Nc1c2c(nc3ccc(N)cc13)CCCC2	i	i	20.6µM	i	16.4µM	i
Cc1ccc(-c2csc(N3CCC[C@@H]3C(=O)NCCn3c(-c4ccncc4)nc4ccccc43)n2)cc1	i	?	13µM	15µM	?	i
Cc1ccc(NC(=O)CCc2c(C)nc3nc(C)nn3c2C)c(Cl)c1	nt	nt	i	nt	i	nt
Cc1nc(C#N)nc(Oc2ccccc2)c1Cl	i	nt	i	nt	i	i
CNC(=O)C1CCC(=O)N1Cc1c[nH]c2ccccc12 (stereo unspecified)	i	i	i	nt	i	i
